Measurements published in PubChem BioAssay AID2546 (National Center for Advancing Translational Sciences (NCATS), 2010).
Hit rate of the full screen: of about 310,000 compounds, about 11,000 (3.5%) were called active. Inconclusive results (about 8%) are left out. The entries come from a sample that favours actives as a whole. Values without a mark were called inactive. Calls follow the shape of the dose curve; as a rule, active = well fitted inhibition curve with a large enough effect; inconclusive = small, poorly fitted or top-dose-only effect, or effect the other way; inactive = flat fitted curve, though single readings scatter.

assay: VP16 counterscreen qHTS for inhibitors of ROR gamma transcriptional activity; details: Drosophila S2 Gal4-VP16 UAS-luciferase, luminescence, 20 h; series mostly up to 53.6 µM; activity, negative = inhibition: at the top concentration;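 also: Gal4-VP16 expression switched on by copper sulfate through the metallothionein promoter; nearly all actives have a fitted effect of over 50% in size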
Excerpt: NIH Molecular Libraries Probe Production Network [MLPCN]
NIH Chemical Genomics Center [NCGC]
Assay Provider: Dan Littman, New York University
The retinoic acid-related orphan receptor (ROR) gamma is a transcription factor that has a central role in the differentiation of Th17 cells, a subset of T helper cells that secrete the inflammatory cytokines IL-17, IL-17F, and IL-22. Th17 cells have been implicated in graft versus host disease, autoimmune disease and asthma. ROR gamma is induced in naive T helper cells in the presence of TGF-beta combined with IL-6, IL-21, or IL-23, and thereafter directs the expression of the Th17 lineage cytokines. To identify nonspecific inhibitors, a Drosophila Schneider cell line was stably transfected with two vectors: a gene expressing a fusion of the Gal4 DNA binding domain and VP16 transactivation domain under the control of the metallothionine promoter and a Photinus luciferase reporter regulated by the Gal4 binding site enhancer, UAS. […] Small molecule inhibitors that inhibit components common to the RORgt and VP16 assays, such as the Gal4 DNA binding domain or the UAS luciferase reporter, will be active in both assays and thus scored as nonspecific.
For screening, 600 cells in 4 uL/well were dispensed into white solid 1536-well plates (Grenier) using a solenoid-based dispenser. Following transfer of 23 nL compound or DMSO vehicle by a pin tool, the plates were incubated 1 hr at ambient temperature, and 1 uL/well copper sulfate (700 uM final concentration) was added. The plates were centrifuged 15 s at 1000 RPM and incubated 20 hr at ambient temperature. After addition of 1.5 uL Photinus luciferase detection reagent, the plates were incubated 10 min at ambient temperature and then read by a ViewLux (Perkin Elmer) to detect luminescence.
% is scaled to controls: 0 for no effect and ±100 for the full control effect; potency is read from the fitted curve at half-maximal effect.

Row | Compound | activity, negative = inhibition [%] | Potency
1 | CCN(CC)c1ccc(/C=N/Nc2nc(C)cc(C)n2)c(O)c1 |  | 4.47 µM (active)
2 | COc1ccc(C(=O)Nc2ccccc2C(=O)N2CCN(c3ccccc3)CC2)cc1 | -9.17 | 
3 | O=C(Nc1cccc(NC(=O)c2ccccc2[N+](=O)[O-])c1)c1ccccc1Cl | -0.237 | 
4 | Cc1ccc(SCCSc2ncccn2)cc1 | -12 | 
5 | COc1ccc(C(=O)NCC(=O)N/N=C/c2ccc([N+](=O)[O-])o2)cc1OC | -24.6 | 
6 | O=S(=O)(c1cccc(-c2nnc3n2CCCCC3)c1)N1CCOCC1 | -5.04 | 
7 | CN(C)c1ccc(/C=C/C(=O)c2ccc(C(C)(C)C)cc2)cc1[N+](=O)[O-] | -14.2 | 
8 | CCCN1CCC(=O)N(C(CSc2ccc(OC)cc2)Cc2ccccc2)CC1 (stereo unspecified) | 5.75 | 
9 | COc1cccc(/C=N/NC(=O)c2cccc([N+](=O)[O-])c2)c1OS(=O)(=O)c1ccc(C)cc1 | -1.03 | 
10 | Cc1nc2ccccc2c(=O)n1Cc1ccc([N+](=O)[O-])cc1 | -12.2 | 
11 | S=C1NC(c2ccccc2)=NCN1c1ccc(Br)cc1 |  | 20 µM (active)
12 | Nc1ncc(CN2CCCC(C(=O)Nc3ccc(-c4ccco4)cc3)C2)cn1 (stereo unspecified) | 2.6 | 
13 | CCOc1ccccc1N1C(=O)CC(Sc2nccc(C)n2)C1=O (stereo unspecified) |  | 17.8 µM (active)
14 | COc1ccc(S(=O)(=O)N2CCOCC2)cc1C(=O)Nc1nc2ccccc2s1 | 1.45 | 
15 | Cc1nnc(NC(=O)Nc2ccc(Cl)c(Cl)c2)s1 | 1.23 | 
16 | COc1cc(/C=C2\SC(=S)N(Nc3ncc(C(F)(F)F)cc3Cl)C2=O)cc(OC)c1OC | -11.4 | 
17 | Cc1ccc(OCc2cc(C(=O)N(C)CCc3ccccc3)no2)cc1C | -6.16 | 
18 | Cn1c(-c2ccco2)nc2cc3ccccc3cc21 |  | 11.2 µM (active)
19 | COc1ccc(-c2nc3ccccc3c(=O)n2CCc2ccc(O)cc2)cc1 | 4.13 | 
20 | CCCOc1ccc(C(=O)NCCc2ccccc2)cc1 |  | 14.1 µM (active)
21 | O=C(O)c1ccc(/C=N/NC(=S)NCc2ccccc2)cc1 | -14.7 | 
22 | CCOc1ccc(NC(=O)[C@H](C)NC(=O)C2CC(=O)N(c3ccc(OC)cc3)C2)cc1 (stereo partly specified) | -0.627 | 

Row | Compound | activity, negative = inhibition [%] | Potency
23 | O=C(CCS(=O)(=O)c1ccccc1)NC1CCCC1 | -6.21 | 
24 | CC(C)c1ccc(NC(=O)Cn2ncc3ccccc32)cc1 | 2.09 | 
25 | CC(C)CCn1c(=O)c2c(nc3n2CCCN3Cc2ccccc2)n(C)c1=O | -14.9 | 
26 | O=C(O)COc1ccc(-c2nccc(-c3cccs3)n2)cc1 |  | 15.8 µM (active)
27 | CCOC(=O)N/N=C/c1cn(Cc2ccccc2Cl)c2ccccc12 | -29.6 | 
28 | Cc1sc2ncn(CC(=O)NCCCC(=O)N3CCN(c4ccccc4F)CC3)c(=O)c2c1C | -6.88 | 
29 | CCCOc1ccccc1C1CC(=O)Nc2cc3c(cc21)OCO3 (stereo unspecified) |  | 14.1 µM (active)
30 | O=C(CO/N=C/c1ccccc1OC(F)F)NC1CCCC1 | -0.0109 | 
31 | O=C(/C=C/c1ccc(Cl)cc1)N1CCN(c2ccccc2[N+](=O)[O-])CC1 | 2.7 | 
32 | C=CCn1c(SCC(=O)NC23CC4CC(CC(C4)C2)C3)nc(O)cc1=O | -4.61 | 
33 | CCNC(=O)N1CCCC(C(=O)c2ccc(-c3ccccc3)cc2)C1 (stereo unspecified) | -11.4 | 
34 | COc1cc(CNCc2ccc3c(c2)OCO3)c([N+](=O)[O-])cc1OC | 11.9 | 
35 | CCCn1nnnc1NCc1ccc(OC)cc1 | 4.22 | 
36 | CC(C)c1nc2ccc(C(=O)O)cc2[nH]1 |  | 20 µM (active)
37 | O=C(N/N=C/c1ccc(O)c2ccccc12)c1cccnc1 | 5.43 | 
38 | O=C(NCCc1ccc(Cl)cc1Cl)c1cc([N+](=O)[O-])c[nH]c1=O | 2.24 | 
39 | CCn1c(C)c(C)c2cc(C(=O)N3CCN(c4cccc(C)c4C)CC3)ccc21 | 1.57 | 
40 | COc1ccc(CNc2cc(C)cc(C)c2)cc1OC | 4.88 | 
41 | O=[N+]([O-])c1ccccc1N/N=C1\CCc2ccccc21 | 7.72 | 
42 | CC(=O)NCCc1nc2cc(NC(=O)c3ccccc3)ccc2n1C | -4.52 | 
43 | Cc1ccc(C(=O)Nc2nnc(-c3cccs3)s2)cc1C | 19.6 | 
44 | COc1ccc(C)cc1NC(=O)C(OC(=O)c1cccc(S(=O)(=O)N(C)c2ccccc2)c1)c1ccccc1 (stereo unspecified) | 3.82 | 

Row | Compound | activity, negative = inhibition [%] | Potency
45 | CCOC(=O)C1(CCOc2ccccc2)CCN(Cc2ccc(C#CCCO)cc2)CC1 | -12.6 | 
46 | COC(=O)Cc1ccc(Oc2ncc(C(F)(F)F)cc2Cl)cc1 | 5.94 | 
47 | COc1cc(NC(=O)CSc2ccc(-c3cccnc3)nn2)cc(OC)c1 | -0.546 | 
48 | CC(C)c1ccc(/C=C2\NC(=O)NC2=O)cc1 | -18.8 | 
49 | CC1CCCCN1S(=O)(=O)c1ccc(C(=O)Nc2nnc(-c3cccs3)o2)cc1 (stereo unspecified) |  | 0.891 µM (active)
50 | CCc1cc(-c2n[nH]c(=S)n2CC(C)C)cs1 |  | 11.2 µM (active)
51 | O=C(CSc1nc(-c2ccccc2)cs1)Nc1cccc([N+](=O)[O-])c1 | -25.9 | 
52 | Cc1ccc(S(=O)(=O)c2nnn3c2nc(N2CCN(c4ccccn4)CC2)c2ccccc23)cc1 | 3.9 | 
53 | O=C(NCCCn1ccnc1)Nc1ccc(Cl)cc1Cl | -7.92 | 
54 | Cc1cccc(C)c1NC(=O)N1CC(C)OC(C)C1 (stereo unspecified) | -3.53 | 
55 | O=C1C=CC(=O)N1c1ccc(N2CCCCC2)cc1 |  | 8.91 µM (active)
56 | Oc1ccc(Cl)cc1/C=N/c1nc2ccccc2[nH]1 | -9.3 | 
57 | O=C(/C=C/c1ccc([N+](=O)[O-])o1)NNC(=O)c1ccc(F)cc1 |  | 4.47 µM (active)
58 | O=C(N/N=C/c1ccc([N+](=O)[O-])cc1)c1c[nH]c2ccccc12 | -3.94 | 
59 | Cc1ccc(C)c(OCc2cc(C(=O)N3CCN(c4cnccn4)CC3)no2)c1 | 2.89 | 
60 | COc1cccc(N(C(=O)c2snc(C(N)=O)c2N)C(C(=O)NCC2CCCO2)c2c[nH]c3ccccc23)c1 (stereo unspecified) | -4.67 | 
61 | CCCCNC(=S)N/N=C1\CCCCc2ccccc21 |  | 4.47 µM (active)
62 | FC(F)(F)c1cccc(N/N=C/c2ccccc2)c1 | 2.09 | 
63 | Cc1ccc(NC(=O)C2CCN(S(=O)(=O)c3ccc4c(c3)NC(=O)CO4)CC2)cc1C | -5.61 | 
64 | CCc1ccc(NC(=O)CC2C(=O)NCCN2C(=S)Nc2ccccc2)cc1 (stereo unspecified) | 1.61 | 
65 | C=CCn1c(SCC(=O)NC)nnc1C12CC3CC(CC(C3)C1)C2 | 0.249 | 
66 | COc1ccccc1CN(C)C(=O)c1cc2ccccc2o1 | 23.3 | 

Row | Compound | activity, negative = inhibition [%] | Potency
67 | Cc1ccc(NC(=O)C/C(N)=N/O)cc1Cl | -2.54 | 
68 | CC(C)(C)c1ccc(Cn2nnc3c(=O)[nH]c(C4CCCN(C(=O)c5ccco5)C4)nc32)cc1 (stereo unspecified) | -1.24 | 
69 | Fc1ccc(/C=N/n2c(COc3ccccc3)n[nH]c2=S)cc1 | -7.22 | 
70 | O=C(Cc1cccc2ccccc12)NNC(=O)Nc1ccc(Cl)cc1 | 2.73 | 
71 | Cc1cc(/C=N/NC(=O)c2cccnc2)c(C)n1CC(C)C | -18.2 | 
72 | CCCCn1c(N)c(N(CC)C(=O)c2ccccc2C(F)(F)F)c(=O)[nH]c1=O | 0.0447 | 
73 | COc1cc(SC)ccc1C(=O)N(Cc1ccccc1)c1ccccc1 | 11.6 | 
74 | Cc1occc(=O)c1OCc1c(Cl)cccc1Cl | -24.2 | 
75 | COc1ccc(C(C)NC(=O)C23CC4CC(CC(C4)C2)C3)cc1 (stereo unspecified) | -3.97 | 
76 | CC1CCN(Cc2nc(-c3ccc(Cl)cc3)no2)CC1 | -21.9 | 
77 | CSc1ncc(Cl)c(C(=O)Nc2cc(C)ccc2C)n1 | 2.76 | 
78 | COc1ccc(C(CCN2CCOCC2)c2c(OC)cc(OC)c3c2OC(=O)CC3c2ccc(OC)cc2)cc1 (stereo unspecified) | -26.9 | 
79 | Cc1ccccc1OC/C(O)=C(\C#N)c1nc2ccccc2[nH]1 | -17.7 | 
80 | Cn1cccc1/C=N/NC(=O)c1ccc(OC(F)(F)C(F)F)cc1 |  | 5.62 µM (active)
81 | CCOC(=O)c1c(C)[nH]c2c1-c1ccccc1C(=O)C2=O |  | 2.82 µM (active)
82 | CN(Cc1ccccc1Cl)C(=O)C1CCC(=O)N(CCc2cccc(F)c2)C1 (stereo unspecified) | -0.0132 | 
83 | COc1ccc(C(=O)NC(C)c2nccs2)cc1OC1CCN(C(C)C)CC1 (stereo unspecified) | -4.74 | 
84 | CCOc1ccc(CCNC(=O)CCc2nnc3ccc(N4CCCC4)nn23)cc1OCC | -1.18 | 
85 | COc1cccc(C(=O)NNC(=O)c2cccc(F)c2)c1 | 16.3 | 
86 | Cc1nc2nc(SCC(=O)Nc3cccc(F)c3)[nH]c2cc1Br | -23.5 | 
87 | O=C(NNC(=S)NC(=O)c1cn(-c2ccccc2)nc1-c1ccccc1)c1ccncc1 |  | 8.91 µM (active)
88 | Cc1cc(C(C)(C)C)n2nc(C)c(-c3ccccc3)c2n1 | -4.74 | 

Row | Compound | activity, negative = inhibition [%] | Potency
89 | Cn1nccc1CNC(=O)c1ccnn1C | -7.45 | 
90 | CC(=O)c1ccc2c(c1)OCCOCCOc1ccc(C(C)=O)cc1OCCOCCO2 | -8.65 | 
91 | COc1ccc(N2CCN(S(=O)(=O)c3ccc4c(c3)NC(=O)C(C)C(=O)N4)CC2)cc1 (stereo unspecified) | 0.791 | 
92 | COc1ccc(-n2c(=S)[nH]c3sc4c(c3c2=O)CCc2ccccc2-4)cc1 |  | 0.251 µM (active)
93 | Cc1cccc(Nc2nc(-c3ccccc3)cs2)n1 |  | 17.8 µM (active)
94 | Cc1nn(C)cc1C(=O)Nc1ccccc1Br | -0.656 | 
95 | O=C(Nc1ccccc1C(=O)NCCCn1ccnc1)c1ccc(Cl)cc1Cl | -8.8 | 
96 | Cc1cc(N2CCCC2)n2nc(C)c(-c3ccccc3)c2n1 | 8.17 | 
97 | COc1ccc(C(C(=O)NC2CCCC2)N(CCCO)C(=O)Cn2nnc(-c3ccc(C)o3)n2)cc1 (stereo unspecified) | 0.18 | 
98 | O=[N+]([O-])/C=C/c1ccc2c(ccn2Cc2ccccc2)c1 |  | 11.2 µM (active)
99 | Cc1ccc(-n2[nH]c(C)c(/C=N/NC(=O)c3cccc([N+](=O)[O-])c3)c2=O)cc1C |  | 0.891 µM (active)
100 | CSc1sc(C(=O)NNC(=O)c2ccc(Cl)cc2)c2c1C=CCC2 | 4.81 | 
101 | CC(=O)Nc1ccc(S(=O)(=O)NC2Cc3ccccc3C2)cc1 | 4.49 | 
102 | O=C1CSC(c2ccccc2)N1c1nc(-c2ccc(Cl)cc2Cl)cs1 (stereo unspecified) | -5.04 | 
103 | Cc1ccc(C2=Nc3c(ccc4ccccc34)C(c3ccncc3)=NN2)cc1 | 3.1 | 
104 | COC(=O)CSc1nccc(-c2cccs2)n1 | -4.83 | 
105 | CN(C)S(=O)(=O)c1ccc(Oc2ccc(S(=O)(=O)N(C)C)cc2)cc1 |  | 3.16 µM (active)
106 | C=C(C(C)=O)C(O)c1ccc([N+](=O)[O-])cc1 (stereo unspecified) |  | 10 µM (active)
